JMJD2A Tudor – blocks the human JMJD2A Tudor domain; O75164; AlphaScreen JMJD2A-Tudor / H3K4me3 peptide binding; Potency, µM (titrated, usually from 114 µM), for inactives: at the highest dose activity change, negative = inhibition, hits mostly inhibitors; hit rate 4.4% among 390,000; AID 504339; further: on the % scale 0 is the no-effect control and ±100 the full control effect; nearly all actives have a fitted effect of over 50% in size
HP1b binding inh – blocks HP1-beta chromodomain binding to methylated histone tails; AlphaScreen HP1-beta / biotin-H3K9me3 peptide binding; hit rate 0.56% among 390,000; AID 540317; P83916; Potency, µM (top dose mostly 114 µM), for inactives: top-dose activity change, negative = inhibition, actives largely listed as inhibitors; further: nearly all actives have a fitted effect of over 70% in size
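Compound inhibition of the preformed complex between 50 nM HP1-beta and 50 nM biotinylated H3K9me3 peptide was read by AlphaScreen. Buffer was PBS pH 7.4 with 0.01% Tween-20. Incubations ran 30 min at room temperature, with 10 ug/mL donor/acceptor beads.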
G9a block – G9a (human) methyltransferase inhibition; Q96KQ7; G9a H3K9 monomethylation, AlphaScreen, 2 h; Potency, µM (doses to about 102 µM), for the others: top-dose activity, negative = inhibition, hits mostly inhibitors; hit rate 8.8% among 350,000; further: on the % scale 0 is the no-effect control and ±100 the full control effect; nearly all actives have a fitted effect of over 75% in size
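Using a bead-based AlphaScreen, monomethylated H3K9 product from 2 h room-temperature reactions (G9a 20 nM, peptide 500 nM, SAM 20 uM) was detected with 0.5 ug/mL rabbit anti-H3K9me1 antibody.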
BAZ2B block – blocks human BAZ2B; hit rate 4.4% among 360,000; Q9UIF8; AlphaScreen BAZ2B-H3K14Ac peptide displacement; AID 504333; Potency, µM (top dose mostly 114 µM), for inactives: at the top dose activity change, negative = inhibition, most hits filed as inhibitors; further: on the % scale 0 is the no-effect control and ±100 the full control effect; nearly all actives have a fitted effect of over 60% in size
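Multi-concentration screen (max 110 uM) measuring displacement of acetylated histone H3 peptide from BAZ2B by AlphaScreen, using 50 nM protein, 50 nM peptide and 10 ug/mL streptavidin donor plus Ni-chelate acceptor beads.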
GLS inhibitor – inhibitors of human glutaminase (GLS) | O94925 | GLS enzymatic activity, qHTS titration | Potency, µM (series often up to 45.5 µM), for the others: top-dose activity change, negative = inhibition, hits mostly inhibitors | hit rate 0.21% among 410,000 | AID 624170; further: on the % scale 0 is the no-effect control and ±100 the full control effect
Target sequence (O94925 whole entry, looked up): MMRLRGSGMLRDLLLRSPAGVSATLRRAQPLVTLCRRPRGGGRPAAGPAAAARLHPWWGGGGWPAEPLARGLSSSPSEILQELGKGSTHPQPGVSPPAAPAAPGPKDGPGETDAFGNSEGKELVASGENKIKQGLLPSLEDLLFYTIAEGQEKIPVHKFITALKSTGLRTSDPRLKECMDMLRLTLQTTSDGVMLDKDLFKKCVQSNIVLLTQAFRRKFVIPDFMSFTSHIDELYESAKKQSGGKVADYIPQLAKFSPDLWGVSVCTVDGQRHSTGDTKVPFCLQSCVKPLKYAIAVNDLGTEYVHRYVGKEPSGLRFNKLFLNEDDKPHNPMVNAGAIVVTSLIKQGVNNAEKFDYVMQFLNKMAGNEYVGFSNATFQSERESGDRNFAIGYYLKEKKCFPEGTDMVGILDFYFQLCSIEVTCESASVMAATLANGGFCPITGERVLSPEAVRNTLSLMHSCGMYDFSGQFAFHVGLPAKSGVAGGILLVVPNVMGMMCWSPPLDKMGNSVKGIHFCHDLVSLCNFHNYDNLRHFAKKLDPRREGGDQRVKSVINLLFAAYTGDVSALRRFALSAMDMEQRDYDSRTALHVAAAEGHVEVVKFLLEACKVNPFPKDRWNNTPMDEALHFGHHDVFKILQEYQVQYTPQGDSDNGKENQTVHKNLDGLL
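hKGA in 45 mM KH2PO4 pH 8.2, 0.02% Tween-20 with pin-transferred compounds; 1 mM L-glutamine (stock) plus glutamate oxidase/HRP/Amplex Red coupling added. Fluorescence read initially and after 30 min at RT.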
Starred values were filed as active, the others as inactive; ? = inconclusive; / = no result given; [ ] = dose if it differs, or a comment. Rows were chosen to be rich in hits. Some 10% of all compounds tested hit in one or more screens of this group. The call rests on the fitted dose curve; in most records, active means well fitted curve in the direction sought with a large enough effect; inconclusive means small, poorly fitted or top-dose-only effect, or another doubt; inactive means no such curve, though single readings can be large; an effect the other way counts as inactive or inconclusive. Potency means the concentration at half of the fitted maximal effect.

SMILES	JMJD2A Tudor	HP1b binding inh	G9a block	BAZ2B block	GLS inhibitor
Cc1nn(-c2ncc(C(F)(F)F)cc2Cl)c(=O)n1-c1ccc(F)cc1	50µM*	10%	11%	-12%	7%
COc1ccccc1CCNC(=O)C(=O)NCC(c1cccnc1)N1CCN(c2ccccc2)CC1 (configuration not stated)	-2%	19%	4%[59 µM]	1%	20%
COc1ccc(NC(=O)COc2ccc3c(C)cc(=O)oc3c2)cc1S(=O)(=O)N1CCCCC1	-17%	22%	11µM*	8%	0%
COc1cccc(NC(=O)COC(=O)c2cc(=O)c3ccccc3o2)c1	-2%	24%	-18%[12.7 µM]	9%	3%
CC12CCC(C/C1=N\N=C1\NC(=O)/C(=C\c3cccc(Br)c3)S1)C2(C)C (configuration not stated)	?	-14%	1.3µM*	-28%	-13%
COc1ccc(OC)c(C(=O)NC(CC(N)=O)c2ccc(NCc3ccc(F)c(F)c3)c([N+](=O)[O-])c2)c1 (configuration not stated)	?	-11%	89µM*	45µM*	3%
Cc1cc(-c2ccccc2)nc2cc(C(=O)NCc3ccco3)nn12	?	-2%	50µM*	50µM*	-4%
COc1ccccc1CNC(=O)CS(=O)Cc1nc(-c2ccccc2C)oc1C (configuration not stated)	-23%	13%	79µM*	-25%	6%
COc1ccc(CNC(=O)CS(=O)Cc2nc(-c3ccccc3C)oc2C)cc1 (configuration not stated)	-23%	16%	?	-9%	0%
N=C1N(/N=C/c2ccccc2)C(=Nc2ccccc2)C(=S)N1c1ccccc1	0%	30%	10µM*	?	/
O=C(OCC#CCSc1nnc(-c2cccc3ccccc23)o1)c1ccsc1	29%	/	/	/	/
CCN1CCN(C2=CC3=CC(=C(C#N)C#N)CCC3CC2)CC1 (configuration not stated)	9%	50%	45µM*	-25%	20%
O=C(Nc1ccc2c(c1)OCO2)C1CCN(Cc2cc3c(cc2O)OCO3)CC1	?	?	32µM*	-36%	29%
Cc1ccc(Cn2c(SCc3ccc(C(=O)N4CCCCC4)cc3)nc3ccncc32)cc1	-16%	39%	-11%[59 µM]	-17%	-5%
Cc1ccc(NC(=O)C2CC2c2ccccc2)c([N+](=O)[O-])c1 (configuration not stated)	?	-11%	40µM*	?	-2%
O=C1NCCN1c1ncc([N+](=O)[O-])s1	-9%	16%	-1%[59 µM]	6%	10%
NS(=O)(=O)c1ccc(-c2ccc(C=O)o2)cc1	-8%[11.4 µM]	51%	-42%	-3%	-4%
CN(/N=C/c1ccc(-c2ccc([N+](=O)[O-])cc2)o1)c1ccccc1	25µM*	?	-5%	-36%	1%
COc1cccc(OCCCCN2CCCCC2)c1	8.9µM*	-3%	?	?	3%
c1ccc(-n2cnc3cc(NCc4ccco4)ccc32)cc1	79µM*	?	11µM*	?	-13%
CC(=O)Nc1nc(C)c(-c2csc(Nc3cccc(C(C)=O)c3)n2)s1	-29%	-8%	40µM*	-39%	5%
COc1ccc(N2CCN(C(=O)c3ccc(CNS(=O)(=O)c4cc(C)ccc4C)cc3)CC2)cc1	?	-15%	32µM*	?	18%
CCc1ccc(N=c2c([N+](=O)[O-])nn(-c3ccc4c(c3)OCCO4)n2O)cc1	32µM*	?	18µM*	25µM*	6%
Clc1ccc(Cn2c3c(c4ccccc42)CCc2cc4ccccc4nc2-3)cc1	68%[57.1 µM]	123%[57 µM]	/	/	/
c1ccc(CCNCCOc2ccccc2)cc1	2.8µM*	-21%	10µM*	?	0%
C=CCOc1ccccc1CN1CCSCC1	6.3µM*	?	?	56µM*	16%
Cc1ccnc(NS(=O)(=O)c2ccc(NC(=O)C(C)(C)Oc3ccc(Cl)cc3)cc2)n1	-13%	28%	?	-4%	6%
COC(=O)c1ccccc1NC(=O)CCS(=O)(=O)c1nc(-c2ccc3c(c2)OCO3)cc(C(F)(F)F)n1	0%	45%	-16%[59 µM]	11%	-1%
COc1cc(/C=C2/CC/C(=C/c3ccc(O)c(OC)c3)C2=O)ccc1O	-19%[11.4 µM]	-7%	?	?	1%
